This is a sample that favours compounds with a hit; in the whole collection about 12% have one here.
USP17 block = inhibitors of human USP17 deubiquitinase | inhibition, % at 50 µM | AID 1645855 | actives 6.5% (n = 47,000) | purified USP17, Ub-rhodamine cleavage fluorescence, 3 h | A8MUK1
UCHL1 block = inhibitors of human UCHL1 deubiquitinase. actives 0.2% (n = 47,000). inhibition, % at 20 µM. purified UCHL1, Ub-rhodamine cleavage fluorescence. P09936. AID 1645859
USP7 inh = human USP7 deubiquitinase inhibition; Q93009; purified USP7, Ub-rhodamine cleavage fluorescence; inhibition, % at 20 µM; actives 0.3% (n = 47,000)
USP30 block = human USP30 deubiquitinase inhibition; inhibition, % at 25 µM; purified USP30, Ub-rhodamine cleavage fluorescence; actives 5.3% (n = 47,000); Q70CQ3; AID 1645860
USP8 block = blocks human USP8 ubiquitin-rhodamine cleavage; actives 4.2% (n = 47,000); P40818; purified USP8, Ub-rhodamine cleavage fluorescence, 30 min; inhibition, % at 20 µM
Target sequence (P40818 whole entry, looked up): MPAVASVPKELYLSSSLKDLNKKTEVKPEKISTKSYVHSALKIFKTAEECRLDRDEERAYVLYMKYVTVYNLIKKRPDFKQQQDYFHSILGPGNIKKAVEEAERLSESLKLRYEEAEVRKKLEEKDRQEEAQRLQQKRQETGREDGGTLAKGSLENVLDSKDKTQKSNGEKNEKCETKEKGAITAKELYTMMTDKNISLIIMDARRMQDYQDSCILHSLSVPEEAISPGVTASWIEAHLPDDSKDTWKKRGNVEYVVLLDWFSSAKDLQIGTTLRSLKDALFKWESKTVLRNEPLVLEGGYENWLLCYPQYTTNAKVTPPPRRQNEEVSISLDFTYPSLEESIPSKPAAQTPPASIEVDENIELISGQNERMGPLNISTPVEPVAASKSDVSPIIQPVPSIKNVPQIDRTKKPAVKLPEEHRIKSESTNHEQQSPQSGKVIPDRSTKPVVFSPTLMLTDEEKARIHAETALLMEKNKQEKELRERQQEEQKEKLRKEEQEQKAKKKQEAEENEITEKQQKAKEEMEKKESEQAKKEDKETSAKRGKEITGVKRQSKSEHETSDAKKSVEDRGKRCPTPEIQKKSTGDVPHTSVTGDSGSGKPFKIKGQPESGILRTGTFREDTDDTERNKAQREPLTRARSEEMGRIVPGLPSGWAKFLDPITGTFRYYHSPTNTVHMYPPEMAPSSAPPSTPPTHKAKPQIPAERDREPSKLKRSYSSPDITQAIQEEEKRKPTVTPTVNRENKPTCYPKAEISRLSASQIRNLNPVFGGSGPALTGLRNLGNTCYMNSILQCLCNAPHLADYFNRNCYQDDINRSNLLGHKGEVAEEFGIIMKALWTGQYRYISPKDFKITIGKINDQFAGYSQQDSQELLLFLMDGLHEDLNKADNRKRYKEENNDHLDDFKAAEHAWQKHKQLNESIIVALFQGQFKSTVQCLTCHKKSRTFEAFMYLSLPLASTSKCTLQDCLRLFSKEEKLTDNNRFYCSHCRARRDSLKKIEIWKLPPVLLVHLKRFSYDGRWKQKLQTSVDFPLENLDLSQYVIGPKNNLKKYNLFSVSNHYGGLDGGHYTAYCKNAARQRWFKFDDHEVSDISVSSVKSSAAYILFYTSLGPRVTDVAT
USP10 inh = inhibitors of human USP10 deubiquitinase | inhibition, % at 20 µM | purified USP10, Ub-rhodamine fluorescence, 60 min | actives 1.1% (n = 47,000)
Numbers without * were called inactive; i = inactive; / = no result shown. Cut-off read from the data, not from the text of the source: active = inhibition above about 30%; inactive = the rest.

SMILES | USP17 block | UCHL1 block | USP7 inh | USP30 block | USP8 block | USP10 inh
COc1ccc(CCNC(=O)CCCn2c(=O)c3ccccc3n(Cc3ccccc3F)c2=O)cc1OC | 5.7 | 0.1 | -1.0 | -2.2 | -2.6 | 0.0
CCc1ccccc1N1CC(c2nnc(NC(C)=O)s2)CC1=O (centres undefined) | 1.0 | 0.5 | 1.7 | 20.3 | 1.1 | 0.0
Nc1nnc(-c2cc(-c3ccc4c(c3)OCO4)on2)o1 | 2.4 | 1.2 | 8.3 | -68.3 | 54.2* | 16.9
Cc1cccc(-c2nn(-c3ccccc3)c3c2c(C)cc(=O)n3CC(=O)N2CCOCC2)c1 | -1.5 | 7.4 | 12.0 | -9.7 | 6.0 | 5.3
O=C(NCCC1=CCCCC1)C1CCCN(c2cnc3nccnc3c2)C1 (centres undefined) | -120.3 | -50.6 | -57.0 | i | -101.3 | -10.8
CCNS(=O)(=O)c1cc(-c2nc(C)c(C(=O)N3CCCC3)s2)n(C)c1C | 9.2 | 3.3 | 4.6 | 17.0 | 18.2 | 1.2
O=C(c1c(F)cccc1F)N1CCCC(c2[nH]nc3nccnc23)C1 (centres undefined) | 6.0 | -1.1 | -0.3 | -2.3 | 30.5* | 0.2
Cc1cccc(Cl)c1NC(=O)Nc1ccc(NC(=O)c2ccccc2O)cc1 | 52.6* | -0.1 | 9.8 | -101.5 | 41.6* | 38.8*
COc1ccc(S(=O)(=O)c2c[nH]c3ccc(C)cc3c2=O)cc1Cl | 37.2* | 1.8 | 3.1 | 14.6 | -6.9 | -0.5
COc1cccc(S(=O)(=O)N2CCn3nc(C(C)(C)C)cc3C2)c1 | 12.0 | 3.0 | 0.2 | 78.8* | 22.0 | 0.1
COc1cccc(NC(=O)CN(C)c2ccc([N+](=O)[O-])cn2)c1 | -1.3 | 2.2 | 2.7 | 27.7 | -45.6 | 0.7
Cc1ccc(-n2nnnc2-c2cnc3cc(Cl)ccc3c2N)cc1 | 14.9 | 7.0 | 18.1 | 26.9 | 43.7* | 14.9
COc1ccc(C2c3[nH]c4ccccc4c3C[C@@H]3C(=O)N(c4ccc5c(c4)OCCO5)C(=O)N23)cc1 (some centres undefined) | -163.5 | -79.8 | -73.6 | -218.1 | -68.9 | -15.3
COc1ccccc1CC(=O)Nc1nc2ccccc2[nH]1 | 60.1* | -0.6 | / | 15.0 | 9.9 | 9.1
COc1ccc(CN2CC[C@@H]3[C@H]2C(=O)NC[C@H](CCC(=O)NCc2cccnc2)N3C)cc1 | -29.7 | 17.9 | -22.1 | 37.8* | 63.4* | 1.7
COc1ccccc1CNC(=O)c1cnc(N2CCCCC2)nc1N | 0.5 | 3.8 | 6.9 | -7.8 | -19.9 | 0.2
O=C(Cn1nc(-c2ccccc2)cc(NC(=O)c2ccccc2)c1=O)Nc1ccc(F)cc1 | 39.1* | 1.8 | / | 38.7* | 4.1 | 37.9*
Cc1ccc(-n2nc(C)c3c2NC(=O)CC3C(=O)c2ccc3c(c2)OCO3)cc1 (centres undefined) | 9.8 | 0.0 | 4.5 | 10.8 | 27.4 | 12.2
Cc1ccc(S(=O)(=O)N2CCCCC2)cc1NC(=O)Cc1cccc(F)c1 | -9.2 | -0.2 | 0.2 | -3.7 | 1.5 | 2.1
O=C(NC1CCCN(c2cc(-c3ccncc3)[nH]n2)C1)c1ccc(F)cc1 (centres undefined) | -39.6 | -0.2 | -5.2 | -9.3 | -134.0 | -3.3
Cc1ccc(CN2CC[C@@H]3[C@H]2C(=O)NC[C@H](CCC(=O)NCc2cccnc2)N3C)cc1 | -74.3 | -1.1 | -14.1 | -42.6 | -64.0 | -0.1
Cc1ccc(NC(=O)CN2C(=O)CSCC2=O)cc1Cl | -2.2 | -1.1 | -2.9 | 7.0 | -2.3 | -4.3
O=C(CCc1c[nH]c2ccccc12)N1C[C@@H](O)[C@H](N2CCCC2)C1 | -4.9 | -3.9 | -2.4 | -4.0 | 4.9 | 0.1
COc1ccc(CCNC(=O)CSc2cc(=O)n(C)c3cc(Cl)ccc23)cc1OC | 37.6* | -0.1 | -0.9 | 29.8 | -1.1 | -0.8
CCCn1c(-c2ccccc2)cn2c3c(=O)[nH]c(=O)n(C)c3nc12 | -2.4 | 0.0 | -20.3 | -10.3 | -35.7 | 5.8
SMILES | USP17 block | UCHL1 block | USP7 inh | USP30 block | USP8 block | USP10 inh
O=C(NCc1ccc2c(c1)OCO2)c1cccc(-c2cnc(N3CCCC3)nc2)c1 | 30.2* | 2.8 | 5.1 | 43.1* | 29.5 | 11.3
Cc1ccc(S(=O)(=O)N2CCCn3nnc(COCC4CC4)c3C2)cc1 | 2.0 | -0.6 | -3.1 | 10.5 | 0.7 | -5.2
Cc1cc(=O)n(CC(=O)Nc2ccccc2C)c(Nc2ccc(F)cc2)n1 | 17.8 | -2.9 | 4.6 | 72.6* | 16.0 | 29.0
O=C(CC1CCCCC1)N1CCCC(c2nn(CCOc3ccccc3)c3nccnc23)C1 (centres undefined) | 26.2 | 7.2 | -41.8 | 34.6* | 19.9 | 7.4
Nc1cc2nc3ccccc3oc-2cc1=O | 45.2* | 3.3 | -6.4 | -60.5 | -8.7 | -3.5
COc1ccccc1C(=O)N1CCC2(CC1)N=C(c1ccc(Cl)cc1)C(=O)N2 | -13.8 | 0.3 | -97.3 | 11.9 | -25.3 | 1.3
